# This excerpt belongs to a sample that is enriched for hits.
# KDM5B inhibitor: Primary screen for KDM5B Histone Demethylases FDH-coupled qHTS; Potency, µM (highest dose often 57.7 µM), most hits filed as inhibitors; Lysine-specific demethylase 5B (Homo sapiens), Q9UGL1; 220,000 tested, 2.6% active; KDM5B demethylase, FDH-coupled NADH fluorescence (FDH is formaldehyde dehydrogenase); active means well fitted inhibition curve with a large enough effect; further: 0% is about no effect; nearly all actives have a fitted effect of over 70% in size
#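 Coupled FDH/NAD⁺ fluorescence readout. KDM5BΔAP 200 nM final; compound titration, 10 min RT preincubation; substrate mix 12.5 µM H3K4me3, 25 µM 2-OG, 50 µM Fe(II), 100 µM ascorbate, 0.25 mM NAD⁺, 0.25 U/mL FDH; ΔRFU over 30 min.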
# * marks the source's active call; other numbers are inactive results; i = inactive. Potency means the concentration at half of the fitted maximal effect.
SMILES,KDM5B inhibitor
CC(=O)NC(CO)C(=O)N1CCc2onc(-c3cccc4ccccc34)c2C1 (stereo not given),32µM*
Cc1noc(C)c1-c1cc2c(c(-c3ccccc3O)c1)C(=O)N(C)C2=O,i
O=Cc1ccc(-c2ccc(C(=O)O)cn2)cc1,22µM*
Cc1nn(CC(=O)N(C(C)C)C(C)C)c(C)c1S(=O)(=O)NC(C)(C)C,i
O=[N+]([O-])c1cc(S(=O)(=O)Nc2cccc(Cl)c2)ccc1N/N=C/c1ccccc1C(F)(F)F,i
CCOP(=O)(OCC)c1nc(Cc2ccc(OC)cc2)oc1NCc1ccco1,i
CCN(C(=O)COc1ncnc2ccc(Br)cc12)c1ccccc1,i
CCN1CCN(c2ncc(C(C)(C)C(=O)O)c(N3CCOCC3)n2)CC1,i
COCC(=O)NC1CCN(c2nc3ncccc3o2)CC1,32µM*
Cn1ncc2c(N)nc(NC3CC(c4cc(=O)[nH]c(C5CC5)n4)C3)nc21 (stereo not given),20µM*
N#Cc1cccc(-c2cn3c(n2)N(C(=O)c2cccs2)CCC3)c1,28µM*
O=C(Nc1nnc(C2CC2)s1)c1nn(Cc2ccccc2)c(=O)c2ccccc12,i
CC1CCN(C(=O)c2cc(-c3ccc(Cl)cc3)on2)CC1,i
Cn1c(COc2ccccc2Cl)nnc1SCCOc1ccc(Cl)cc1,i
O=C(c1cc(-c2ccc(Cl)cc2Cl)c2cccn2n1)N1CCCC1,i
C=C1C(C(=O)Nc2cccc(SC)c2)C1C(=O)Nc1cccc(SC)c1 (stereo not given),i
O=C(OCC(=O)N1c2ccccc2Sc2ccccc21)c1ccccc1,i
Cc1cc(C(=O)N2CCN(S(=O)(=O)c3ccc(Cl)cc3)CC2)on1,i
COc1cc2c(cc1OC)C(C[C@H]1CN(C(=O)c3ccc(F)cc3)CC[C@H]1CC(=O)O)=NCC2,i
COc1cc(C#N)ccc1OC(C)C(=O)c1ccc(F)cc1 (stereo not given),i
Cn1c([C@H]2CCN(Cc3ncc[nH]3)C2)nc2ccccc21,35µM*
CCCNc1c(NC(=O)Nc2ccccc2F)c(=O)oc2ccccc12,i
O=C(Nc1ccc(-c2nnc3n2CCCC3)cc1)c1cc(-c2ccccc2)n[nH]1,32µM*
CCOC(=O)c1cc2n(n1)CC(C)(C(=O)NCCC(C)C)N(c1cc(Cl)ccc1OC)C2=O (stereo not given),i
O=C(CCc1nc2ccccc2s1)NC1CCCC(C(F)(F)F)C1 (stereo not given),i
SMILES,KDM5B inhibitor
COC(=O)c1cc(OC(=O)Cc2cccc3ccccc23)cc(C(=O)OC)c1,i
CCCCNC(=O)c1cccc2ncccc12,i
COCCNC(=O)c1nc(-c2ccccc2OC)c2cnccn12,32µM*
C=CCN1CC2(CCC1=O)CCN(C(=O)C(C)n1cc(C)cn1)CC2 (stereo not given),i
CC(C(=O)NC1CCCC1)N1CCC(C(=O)NCc2ccco2)CC1 (stereo not given),i
O=C1COc2ccc(Oc3ccccc3)nc2CN1CCOc1ccccc1,i
CCCCCCCCCCCCS(=O)C(CO)CO (stereo not given),i
Cc1sc(NC(=O)C(Cc2ccccc2)Cc2ccccc2)c(C#N)c1C,i
COc1ccc(CN(C)C2CCCN(CCc3ccccc3)C2)cc1F (stereo not given),i
COC(=O)C1CCCCN1S(=O)(=O)c1c(F)cccc1F (stereo not given),i
Cc1ccc(NC(=O)C2CC(=O)N(c3n[nH]c4cccc(F)c34)C2)cc1 (stereo not given),20µM*
CN(C)c1cccc(C(=O)N2CCNc3cnc(Nc4ccc(N5CCOCC5)cc4)nc3C2)c1,i
Cc1ccc(CN2CCC3(CC2)CCN(Cc2ccco2)CC3CO)s1 (stereo not given),i
COc1cccc(C(=O)N2CC(Oc3cccc(-c4nc(-c5ccccc5)no4)c3)C2)c1,i
COc1ccc(-c2cc3nc4c(c(=O)n3[nH]2)CN(C(=O)CN(C)S(=O)(=O)c2cnc[nH]2)CC4)cc1,25µM*
CCCc1nnc2sc(C(C)(C)Oc3ccc(Cl)cc3)nn12,i
COCc1ccc2c(c1)c(OC(C)(C)C(=O)N1CCN(CCO)CC1)nn2Cc1cccnc1,i
CC(=O)Nc1nc2c(C)cc(NC(=O)Nc3ccccc3)cc2s1,i
COc1ccc(C(CNC(=O)CCc2nc(-c3ccncc3)no2)N2CCCCC2)cc1 (stereo not given),i
COCC(=O)Nc1ccc(-c2noc([C@@H]3CCCN3CC(C)C)n2)cn1,i
Cc1nn(C)cc1-c1nc2cc(S(=O)(=O)NC(C)C)ccc2n1C(C)C,i
CN(C)CCCN(C(=O)COc1ccccc1)c1nc2ccc(Br)cc2s1,i
c1ccc(-c2nnc([C@H]3CCN(Cc4ccc5c(c4)OCO5)C3)o2)cc1,i
Cc1ccc(CNC(=O)CCc2ccccc2)cn1,i
O=C(NCc1ccccc1)N1CCC(Cc2nc(C3CC3)n[nH]2)C1 (stereo not given),i
SMILES,KDM5B inhibitor
COc1ccc2c(C)c(CC(=O)N3CCCCC3)c(=O)oc2c1,i
O=C(Nc1ccc(Oc2ccccc2)cc1)O[C@@H]1CO[C@H]2[C@@H]1OC[C@@H]2NS(=O)(=O)c1ccc2ccccc2c1,22µM*
O=C(NCCc1ccccn1)c1cc(F)cc(F)c1,i
CCCCCCCCNC(=O)/C(C#N)=C\C=C\c1ccccc1,i
CCNC(=O)c1cccnc1OC1CCN(C(=O)Cc2ccccc2)C1 (stereo not given),i
C=CCC1(CC=C)CCCN1,i
COc1cc(C(=O)Nc2nc3c(s2)C[C@]2(C)CC[C@@H]4[C@H](OC(=O)[C@H]4C)[C@H]2[C@@H]3C)cc(OC)c1OC,28µM*
COc1ccc(-c2cc3ccc(OCCN4CCN(C)CC4)cc3oc2=O)cc1,i
CC(=O)Nc1ccc(NC(=O)COC(=O)c2ccccc2Sc2ccccc2C#N)cc1,i
COc1ccc(-c2cc3c(ccn3C)c(C(=O)NCCC(N)=O)n2)cc1OC,35µM*
CCc1c(C)sc(NC(=O)c2cc(-c3cccc(C)c3)nc3ccccc23)c1C#N,i
COc1cc(F)ccc1C(C(=O)O)N1CCC(Oc2cccc(F)c2)CC1 (stereo not given),i
CCCN(CCC)S(=O)(=O)c1ccc(SCC(=O)OCC)c([N+](=O)[O-])c1,i
CCc1c(C(=O)Nc2ccc(F)cc2C)cnn1-c1ccc(OC)nn1,i
O=C(O)C1=NOC2CN(C(=O)c3ccc4c(c3)OCO4)CC12 (stereo not given),i
COc1cccc(Cc2nc(-c3nnn4c3COC(c3ccc(Cl)cc3)C4)no2)c1 (stereo not given),i
Cc1nc(CN2Cc3nc(Nc4ccccc4)ccc3OCC2=O)cs1,i
O=c1c2nc(-c3cccc(O)c3)ccc2ncn1C1CC1,i
COc1ccc(Cn2nc(-c3ccc(F)cc3OC)ccc2=O)cc1,i
COC(=O)CNC(=O)c1ccc(C)c(C)c1,i
Cc1ccc(S(=O)(=O)N2CCCN(c3nccc(C(F)(F)F)n3)CC2)cc1,i
CC1=C[C@@H](CN(C)CCC#N)[C@H](C(C)C)C[C@H]1Cc1nnc(-c2ccc(C)cc2)o1,i
CC1(C)CC(=O)C2=C(C1)N(c1ccccc1F)C(=O)CC2c1ccc(Cl)cc1 (stereo not given),i
O=C(c1ccccc1)N1CCC2(C1)C(=O)Nc1ccccc12 (stereo not given),i
CCCS(=O)(=O)NCc1nnnn1-c1ccc(OCC)cc1,i
COCCOC1CCN(C(=O)CCc2nc3ccccc3s2)CC1,i
CCOc1ccc(-c2nc(C3CC(=O)N(c4ccc(F)c(Cl)c4)C3)no2)cc1OCC (stereo not given),32µM*

# Compound activity from PubChem BioAssay.
